Bioassay records deposited in PubChem BioAssay by several laboratories.
Vif imaging = HIV Vif self-association inhibitors, primary screen, imaging, HEK293T, single point. inhibition, % at 7.49 µM. HEK293T cells, Vif self-association by quenched fluorescence, 24 h. 0.35% of 340,000 active; in the data active means inhibition above about 50%, passing the limit was not always enough; inconclusive means no clear call, values can overlap the other calls; inactive means below about 31%
N-glyco inh = increase of ERlucT glycosylation luciferase signal, primary screen, N-linked glycosylation inhibitor project, D54 ERlucT cells, luminescence, set 2; 0.23% of 360,000 active; D54 ERlucT glycosylation luciferase reporter, 24 h; percent of 100 nM tunicamycin response; reporter increase, % at 12.5 µM;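 active means mean luciferase reporter signal, scaled so untreated is 0 and the glycosylation-blocking control 100, at or above a set limit in every replicate; inconclusive means mean reaches the limit but not every replicate does; inactive means mean below the limit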;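 further: luciferase carries N-glycosylation sites so blocking glycosylation raises the light; 0% = median of neutral control wells and 100% = median of 100 nM tunicamycin wells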
aDG glyco act = activators of alpha-DG glycosylation, primary screen, uHTS, Pro5-aDG cells, AlphaScreen. alpha-DG glycosylation AlphaScreen (IIH6); 0% Pro5, 100% B10-LARGE cell signal. activation, % at 10 µM. 0.22% of 360,000 active;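 active means activation of at least 8% versus controls, or a plate z-score of at least 8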;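 further: Pro5 are CHO cells carrying HIG-tagged alpha-DG that lacks glycosylation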
Cardio protect = cardioprotection against H2O2-induced cell death, primary screen, uHTS, H9c2 cells, ATPLite luminescence | H9c2 cardiomyocytes, H2O2 injury protection, 2 h | protection from H2O2 cell death, % at 20 µM | 0.63% of 360,000 active;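 active means compounds giving at least 50% protection of heart cells from peroxide-induced death in the single-dose screen, raw or plate-pattern-corrected value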;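 further: 0% = DMSO wells with peroxide and 100% = DMSO wells without peroxide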
ARNT-TACC3 inh = disruptors of ARNT/TACC3 protein interaction, primary screen, biochemical, AlphaScreen, single concentration; inhibition, % at 9.99 µM; 0.66% of 390,000 active; AID 623870, 2012; AlphaScreen His-ARNT PAS-B/GST-TACC3 binding, luminescence; TACC3 fragment carries E629A point mutation;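 active means mean inhibition of replicates at least 50% and at least half of replicates each reaching 50%; inconclusive means half or more replicates reach 50% but mean below 50%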;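 further: 0% = complete ARNT plus TACC3 wells and 100% = ARNT alone without TACC3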
Numbers without * were called inactive; ? = inconclusive; · = no result given. A selection: hits, their analogues and other compounds. The true share with any hit is near 1.7%.

SMILES	Vif imaging	N-glyco inh	aDG glyco act	Cardio protect	ARNT-TACC3 inh
C[C@H]1CN([C@@H](C)CO)C(=O)c2cc(NC(=O)Cc3ccccc3)ccc2O[C@H]1CN(C)C(=O)Nc1ccc(C(F)(F)F)cc1	·	·	·	·	7.4
CCCn1c(=O)c(C(=O)Nc2ncccc2O)c(O)c2ccccc21	58.1*	0.4	-0.3	-4.3	2.6
O=C(Nc1ccccc1)c1nc[nH]c1C(=O)NCCNC(=O)c1[nH]cnc1C(=O)Nc1ccccc1	-1.4	-1.2	-0.5	52.0*	-17.0
Cc1onc(-c2ccccc2Cl)c1C(=O)N/N=C(\N)COc1ccc(Cl)cc1	2.2	5.3	0.4	60.2*	-2.4
COCC(=O)Nc1ccc2c(c1)C(=O)N(C)C[C@@H](OC)[C@H](C)CN(CC1CC1)[C@H](C)CO2	·	·	·	·	-8.5
C[C@H](CO)N1C[C@H](C)[C@H](CN(C)C)Oc2cc(C#Cc3ccccc3)ccc2S1(=O)=O	·	·	·	·	3.7
Fc1cccc(Nc2nc3ccccc3n3cnnc23)c1	-1.7	8.3	-0.1	27.4	-2.1
Cc1ccc(S(=O)(=O)Nc2ccc3c(c2)CC(=O)N([C@@H](C)CO)C[C@@H](C)[C@H](CN(C)S(C)(=O)=O)O3)cc1	·	·	·	·	3.9
Cc1nnc2sc(SCC(=O)Nc3cccc(Cl)c3)nn2c1=O	-3.8	6.2	0.1	-1.9	64.7*
CCC(=O)Nc1ccc2c(c1)C(=O)N(C)[C@H]1CC[C@@H](CC(=O)NCCN3CCCCC3)O[C@H]1CO2	·	·	·	·	-7.2
O=C(OCc1ccccc1)N1CCC2CC1c1cc(N3CCNCC3)ccc12 (configuration not stated)	·	0.2	0.7	-11.7	·
CN1CCN(C(c2cccnc2)c2ccc3cccnc3c2O)CC1 (configuration not stated)	5.5	-0.4	0.0	61.8*	67.8*
CC(=O)c1cccc(NC(=S)NC(=O)C(C)C)c1	86.5*	0.5	0.1	-2.4	0.7
C[C@@H]1CN([C@H](C)CO)C(=O)c2cc(NS(=O)(=O)c3ccc(Cl)cc3)ccc2O[C@H]1CN(C)C(=O)Nc1ccc(F)cc1	·	·	·	·	1.5
O=C(CCc1nc2ccccc2c(=O)[nH]1)N1CCN(S(=O)(=O)c2ccc(F)cc2)CC1	5.2	1.1	0.0	86.5*	-5.5
Cc1ccc(C)c(S(=O)(=O)Nc2ccc(O)c3ccccc23)c1	-1.9	8.5	4.3*	-21.7	2.7
C[C@@H]1CN([C@@H](C)CO)C(=O)Cc2cc(NC(=O)Nc3ccccc3)ccc2O[C@H]1CN(C)C(=O)NC1CCCCC1	·	·	·	·	-28.3
Cc1ccc(S(=O)(=O)N(C)C)cc1NC(=O)COC(=O)Cc1n[nH]c(=O)c2ccccc12	·	·	0.3	74.7*	-3.0
O=C1C=C(NCc2ccccc2)c2ccccc2C1=O	-3.2	-16.2	8.7*	-33.3	24.7
CCOc1ccc(C(C(=O)NCC2CCCO2)N(Cc2cccs2)C(=O)c2snc(C(N)=O)c2N)cc1 (configuration not stated)	19.4	-0.9	-0.3	68.1*	0.6
C/C=C/c1ccc([C@@H]2[C@@H](CNC(=O)c3ccncc3)N(C(C)=O)[C@H]2CO)cc1	·	·	·	·	-10.9
O=C(Nc1ccccc1)N[C@@H]1CC[C@@H](CCNC(=O)c2ccccc2F)O[C@H]1CO	·	·	·	·	-7.8
COc1ccc(-c2cc(C(=O)NCC(c3ccccc3)N(C)C)c3ccccc3n2)cc1OC (configuration not stated)	3.5	29.5*	-0.1	22.2	·
N#Cc1c(-c2ccco2)cc(-c2cccnc2)nc1N	-6.8	2.5	0.0	86.6*	-4.6
CCc1oc(C(=O)O)cc1CN(CC)CC	-1.2	2.5	-0.2	0.6	-3.6
SMILES	Vif imaging	N-glyco inh	aDG glyco act	Cardio protect	ARNT-TACC3 inh
Cn1cnc(S(=O)(=O)N[C@H]2C=C[C@H](CC(=O)Nc3ccccc3)O[C@@H]2CO)c1	·	·	·	·	4.9
C[C@@H]1CCCCO[C@H](CN(C)S(=O)(=O)c2cn(C)cn2)[C@@H](C)CN([C@H](C)CO)C(=O)c2cc(NC(=O)Nc3ccc4c(c3)OCO4)ccc2O1	·	·	·	·	-0.1
Cc1ccc(C2=NOC(C)(c3nnc(-c4ccncc4)o3)C2)cc1 (configuration not stated)	135.0*	0.7	0.1	-3.2	-6.1
CCOC(=O)C1CCN(Cc2ccc3ccccc3c2)CC1	9.7	1.4	0.2	-4.1	-1.7
O=C(CCc1nc2ccccc2c(=O)[nH]1)Nc1nc(-c2cccs2)cs1	-7.3	-2.0	0.1	64.7*	-3.6
COc1ccc(OCC(=O)Nc2ccc(S(=O)(=O)Nc3cc(C)on3)cc2)cc1	1.3	-0.2	0.2	4.3	0.0
CCN1/C(=C/C=C/c2oc3ccc(-c4ccccc4)cc3[n+]2CC)Oc2ccc(-c3ccccc3)cc21	146.7*	-8.5	0.0	-33.3	-25.6
COc1ccc(CCNc2nc(-c3ccccn3)cs2)cc1OC	-2.3	-1.3	0.3	-8.0	64.8*
COc1ccnc(Oc2ccccc2)c1C(=O)N/C=N/OCc1ccc(F)cc1Cl	3.2	-0.2	-0.5	69.2*	-8.8
C[C@@H]1CN([C@H](C)CO)C(=O)Cc2cc(NS(=O)(=O)c3cn(C)cn3)ccc2O[C@@H]1CN(C)Cc1ccc(C(=O)O)cc1	·	·	·	·	6.4
COc1cccc(NC(=O)N[C@H]2CC[C@@H](CC(=O)NCc3ccncn3)O[C@@H]2CO)c1	·	·	·	·	-7.6
Cc1ccccc1C(=O)Nc1c(C(=O)N2CCCC2)cnn1-c1ccccc1	·	1.1	-0.1	15.4	-5.4
CN(Cc1ccccc1)CC(O)CC(O)c1ccccc1 (configuration not stated)	·	·	·	·	-0.4
Cc1ccc(S(=O)(=O)Nc2ccc3c(c2)C(=O)N([C@@H](C)CO)C[C@@H](C)[C@@H](CN(C)C(=O)CCCN(C)C)OCCCC[C@H](C)O3)cc1	·	·	·	·	-0.3
O=C(OCc1nnc(-c2ccccc2)o1)c1ccc([N+](=O)[O-])s1	-1.2	1.1	-0.3	52.1*	22.5
CCOc1cc(N2CCOCC2)c(OCC)cc1NC(=O)c1ccc(OCc2c(C)noc2C)c(OC)c1	-7.2	0.8	-0.3	63.3*	-1.2
Cn1cnnc1SCc1ccc(C(=O)N=Nc2c(O)n(Cc3ccc(Cl)cc3)c3ccccc23)cc1	-11.0	15.1	0.2	53.5*	0.4
Cc1cc(C(=O)N2CCN(c3ccc([N+](=O)[O-])cc3)CC2)c(C)o1	-33.2	1.0	1.4	5.1	-10.3
CN1CCC(N2CCN(C3CN(CCc4ccccc4)S(=O)(=O)C3)CC2)CC1 (configuration not stated)	·	-3.0	0.0	-1.0	·
CC(=O)c1cccc(Nc2nc3ccccc3n3cnnc23)c1	2.6	15.1	-0.1	67.0*	-6.6
Cc1cc(C)n(CC(=O)N/N=C/c2cc(Br)cc([N+](=O)[O-])c2O)n1	8.0	2.3	0.0	18.8	2.9
O=C(N/N=C/c1cccc(O)c1)c1cc(-c2ccccc2)nc2ccccc12	3.7	-6.3	0.1	12.6	6.9
